Source: PubChem BioAssay
Many of the other results were omitted from the sample, so hits are more common in it than they were.
Bm FixLJ act: B. multivorans fixK reporter activation; B. multivorans fixK-promoter GFP reporter, 18 h; hits give high values; z-score (test concentration not listed); hit rate 0.3% among 29,000; AID 1918990;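 active means replicate mean overnight rise in green fluorescent reporter signal, 3 or more SD over negative controls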
Hits are given with their value; 0 = inactive.

SMILES | Bm FixLJ act
Cc1cccc(N2CCN(S(=O)(=O)c3cc(Cl)ccc3Cl)CC2)c1C | 0
Cc1cc(NC(=O)c2ncoc2C(C)C)cc2sc(N)nc12 | 0
Cc1ccccc1Cn1c2ccccc2c2cnn(CC(=O)NCc3cccc(Cl)c3)c(=O)c21 | 0
C[C@H](N)[C@H](O)c1cccc(O)c1 | 0
C=CCNC(=O)N1CCCn2nc(-c3nc4ccccc4n3C)cc2C1 | 0
CCc1ccc(C2Sc3ccccc3NC3=C2C(=O)c2ccccc23)cc1 (stereo unspecified) | 3.3
COc1ccccc1N1CC(NC(=O)N(C)Cc2nc(C)cs2)CC1=O (stereo unspecified) | 0
COc1cc(NC(=O)c2cc(-c3ccc4c(c3)OCO4)on2)cc(OC)c1OC | 3.73
N#Cc1ccc(CN2CC3CCC2CN(C(=O)c2ccccn2)C3)cc1 (stereo unspecified) | 0
CC[C@H](NC(C)C)[C@H](O)c1ccc(O)c2[nH]c(=O)ccc12 | 0
CCCCN(CC)CCCNC(=O)Cn1ncc2c3ccccc3n(Cc3ccc(F)cc3)c2c1=O | 0
